PLK1 inh – inhibitors of human PLK1 kinase; recombinant PLK1 kinase, TR-FRET peptide phosphorylation; hit rate 0.53% among 97,000; inhibition, % at 10 µM; AID 619; P53350;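 active means inhibition of 50% or more in the single-concentration screen; inactive means inhibition below 50%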;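 further: 0% = DMSO max control and 100% = H-89 dihydrochloride min control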
CYP2C19 inh – human CYP2C19 inhibition. P33261. CYP2C19 Supersomes, luciferin-H EGE luminescence, 30 min. inhibition, % at 5 µM. hit rate 21% among 96,000;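 active means CYP2C19 inhibition above a set limit at 5 µM in the primary screen, cut at about 50% in these data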;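 further: plate controls were negative control wells for no effect and 2.5 mM tranylcypromine positive control for full effect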
CYP2C9 act – CYP2C9 (human) activation; hit rate 1.4% among 96,000; recombinant CYP2C9, luciferin-H conversion, luminescence; active compounds read high; factor 1 = untreated enzyme, 0 = blocked; activation factor at 5 µM;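 active means activation factor of 2 or more for CYP2C9 at a 5 µM dose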;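 further: 0 = sulfaphenazole-blocked wells and 1 = vehicle-only wells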
Target sequence (P11712 whole entry, looked up): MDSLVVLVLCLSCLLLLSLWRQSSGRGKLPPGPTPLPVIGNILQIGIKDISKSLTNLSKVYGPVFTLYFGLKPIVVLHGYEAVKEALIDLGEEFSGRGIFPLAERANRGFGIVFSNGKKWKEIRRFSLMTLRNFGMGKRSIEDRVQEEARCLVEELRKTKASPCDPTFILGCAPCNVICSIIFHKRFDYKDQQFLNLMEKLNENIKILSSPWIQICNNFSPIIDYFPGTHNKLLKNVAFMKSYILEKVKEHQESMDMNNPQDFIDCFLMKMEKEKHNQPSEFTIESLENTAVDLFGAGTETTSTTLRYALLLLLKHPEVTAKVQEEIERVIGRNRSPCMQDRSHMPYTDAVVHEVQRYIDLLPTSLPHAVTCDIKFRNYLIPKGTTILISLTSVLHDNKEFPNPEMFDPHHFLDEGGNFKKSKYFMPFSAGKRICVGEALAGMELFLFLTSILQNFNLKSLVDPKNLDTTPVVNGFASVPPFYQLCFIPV
PLK1 PBD inh – inhibitors of human Plk1 polo box domain binding; P53350; Plk1 PBD phosphopeptide binding, fluorescence polarization; inhibition, %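 (tested at about 20 µM)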; hit rate 0.13% among 97,000; in the data active means inhibition above about 34%, passing the limit was not always enough
CYP2C19 activ – cytochrome P450 2C19 (human) activation; P33261; recombinant CYP2C19, luciferin-H EGE luminescence; active compounds read high; 0 = fully inhibited enzyme, 1 = untreated enzyme; 96,000 tested, under 10 active; activation factor at 5 µM;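 active means activation factor of at least 2 at 5 µM in the primary screen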;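 further: 0 = wells with 2.5 mM tranylcypromine and 1 = vehicle-only wells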
CYP2C9 inhib – inhibitors of human CYP2C9; P11712; CYP2C9 Supersomes, luciferin-H conversion, luminescence; hit rate 20% among 96,000; inhibition, % at 5 µM; AID 777;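 active means blocking of liver enzyme CYP2C9 beyond about 50% at 5 µM, limit read from the data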
* marks the source's active call; other numbers are inactive results. A selection: hits, their analogues and other compounds. The true share with any hit is near 28%.

Screening CCOc1cc(CNc2ccccc2)cc(Br)c1OCc1ccccc1F returned PLK1 inh -15, CYP2C19 inh 30, CYP2C9 act 0.5, PLK1 PBD inh -6, CYP2C19 activ 0.7 and CYP2C9 inhib 54*.
Screening CC1=CC(C)(C)Nc2ccc(OC(=O)c3cccnc3)cc21 returned PLK1 inh -3, CYP2C19 inh 71*, CYP2C9 act 0.6, PLK1 PBD inh 8, CYP2C19 activ 0.3 and CYP2C9 inhib 41.
For CC#CCCC(=O)N1C=Cc2ccccc2C1C#N (stereo not drawn) the results were PLK1 inh 2, CYP2C19 inh 66*, CYP2C9 act 0.9, PLK1 PBD inh -16, CYP2C19 activ 0.3 and CYP2C9 inhib 8.
For CCCn1c(SCC(=O)NC2CCCCC2)nnc1-c1ccncc1 the results were PLK1 inh -13, CYP2C19 inh 65*, CYP2C9 act 0.9, PLK1 PBD inh -5, CYP2C19 activ 0.4 and CYP2C9 inhib 10.
`CC(C)Cc1nnc(NS(=O)(=O)c2ccc(Cl)cc2)s1` gave PLK1 inh -13, CYP2C19 inh 9, CYP2C9 act 0.3, PLK1 PBD inh 10, CYP2C19 activ 0.9 and CYP2C9 inhib 70*.
For CCn1c(SCc2ccccc2Cl)nc2ccccc21 the results were PLK1 inh -1, CYP2C19 inh 39, CYP2C9 act 1.2, PLK1 PBD inh -14, CYP2C19 activ 0.6 and CYP2C9 inhib -19.
Screening CCN1CC2=C(OC(N)=C(C#N)C2c2cccs2)/C(=C\c2cccs2)C1 (stereo not drawn) returned PLK1 inh 1, CYP2C19 inh 6, CYP2C9 act 0.8, PLK1 PBD inh 23, CYP2C19 activ 0.9 and CYP2C9 inhib 18.
`CC(=O)CCc1ccc(OC(=O)c2cccnc2)cc1` gave PLK1 inh -8 and PLK1 PBD inh -19.
For CCOC(=O)N1CCC(Nc2ccc3nnc(-c4ccccc4)n3n2)CC1 the results were PLK1 inh 7, CYP2C19 inh 96*, CYP2C9 act 0.1, PLK1 PBD inh -1, CYP2C19 activ 0 and CYP2C9 inhib 93*.
For O=C(CSc1c[nH]c2ccccc12)NCC1CCCO1 (stereo not drawn) the results were PLK1 inh -25, CYP2C19 inh 54*, CYP2C9 act 1.2, PLK1 PBD inh -22, CYP2C19 activ 0.5 and CYP2C9 inhib -17.
O=C(NCCc1c[nH]c2ccccc12)C1CCC(Cn2c(=S)[nH]c3ccccc3c2=O)CC1 (stereo not drawn) was read as PLK1 inh 7, CYP2C19 inh 100*, CYP2C9 act 0, PLK1 PBD inh -20, CYP2C19 activ 0 and CYP2C9 inhib 98*.
O=C(Nc1ccccc1)OCCOc1ccccc1 was read as PLK1 inh 2, CYP2C19 inh 85*, CYP2C9 act 0.7, PLK1 PBD inh 4, CYP2C19 activ 0.2 and CYP2C9 inhib 29.
`C=CCN1C(=O)C2C(C(=O)NC)C3(C)C=CC2(O3)C1C(=O)NCc1ccc(OC)cc1` (stereo not drawn) gave CYP2C19 inh 0, CYP2C9 act 1.1, CYP2C19 activ 1 and CYP2C9 inhib -9.
`Cn1c(=O)c2c(nc(SCC(=O)N3CCCCCC3)n2C)n(C)c1=O` gave PLK1 inh -7 and PLK1 PBD inh -6.
`COc1cccc(CN2CCN(C(=O)c3cccs3)CC2)c1OC` gave CYP2C19 inh 50, CYP2C9 act 0.8, CYP2C19 activ 0.5 and CYP2C9 inhib 16.
`COc1ccc2nc(NC(C)=O)sc2c1` gave PLK1 inh -5, CYP2C19 inh 4, CYP2C9 act 1, PLK1 PBD inh -1, CYP2C19 activ 1 and CYP2C9 inhib -1.
Cc1cccc(NC(=O)C2c3ccccc3C(=O)N3CCc4ccccc4C23)n1 (stereo not drawn) was read as PLK1 inh -10, CYP2C19 inh 28, CYP2C9 act 0.6, PLK1 PBD inh 11, CYP2C19 activ 0.7 and CYP2C9 inhib 41.
For Cc1nc(N2CCN(Cc3ccccc3)CC2)nc2c1C(=O)CC(c1ccco1)C2 (stereo not drawn) the results were PLK1 inh -10, CYP2C19 inh 40, CYP2C9 act 0.5, PLK1 PBD inh 28, CYP2C19 activ 0.6 and CYP2C9 inhib 54*.
`Cc1cccc(NC(=O)c2sc(NC(=O)c3ccco3)c(C#N)c2C)c1C` gave PLK1 inh -34, CYP2C19 inh 21, CYP2C9 act 0.9, PLK1 PBD inh -4, CYP2C19 activ 0.8 and CYP2C9 inhib 13.
Screening Cc1nnc(SCC(=O)N2CCC(C(N)=O)CC2)s1 returned PLK1 inh -12 and PLK1 PBD inh 10.
COc1ccc(-c2nc(CCNC(=O)c3ccco3)cs2)cc1OC was read as PLK1 inh -15, CYP2C19 inh 33, CYP2C9 act 0.5, PLK1 PBD inh -4, CYP2C19 activ 0.7 and CYP2C9 inhib 54*.
`Cc1nnc2ccc(Oc3ccc(-c4ccccc4)cc3)nn12` gave PLK1 inh 5, CYP2C19 inh 16, CYP2C9 act 0.8, PLK1 PBD inh -18, CYP2C19 activ 0.8 and CYP2C9 inhib 22.
For Fc1cccc(CN2CCN3CCCC3C2C2CCCCC2)c1 (stereo not drawn) the results were PLK1 inh -11, CYP2C19 inh 10, CYP2C9 act 1.1, PLK1 PBD inh 9, CYP2C19 activ 0.9 and CYP2C9 inhib -6.
Screening COC(=O)c1ccc(CS(=O)(=O)c2ccccc2C)o1 returned PLK1 inh -15 and PLK1 PBD inh 11.
Screening COc1ccc(S(=O)(=O)N2C3CCC2CC(NC(=O)C2CC2)C3)cc1 (stereo not drawn) returned PLK1 inh -3, CYP2C19 inh 18, CYP2C9 act 1, PLK1 PBD inh 2, CYP2C19 activ 0.8 and CYP2C9 inhib 4.
Cc1ccc(NC(=O)COc2ccc(/C=C3/SC(=Nc4ccccc4)N(Cc4cccnc4)C3=O)cc2)cc1 was read as PLK1 inh -20, CYP2C19 inh 3, CYP2C9 act 0.5, PLK1 PBD inh 2, CYP2C19 activ 1 and CYP2C9 inhib 53*.
Screening c1ccc2[nH]c(CN3CCCCCC3)nc2c1 returned PLK1 inh -11, CYP2C19 inh 64*, CYP2C9 act 1, PLK1 PBD inh -24, CYP2C19 activ 0.4 and CYP2C9 inhib -5.
`CC(=O)Nc1cccc(C(=O)N2CCN(Cc3ccccc3)CC2)c1` gave PLK1 inh 7, CYP2C19 inh 96*, CYP2C9 act 0.9, PLK1 PBD inh -16, CYP2C19 activ 0 and CYP2C9 inhib 13.
`Cc1oc(-c2cccs2)nc1CSCC(=O)NC1CC1` gave PLK1 inh -10, CYP2C19 inh 7, CYP2C9 act 1, PLK1 PBD inh 18, CYP2C19 activ 0.9 and CYP2C9 inhib 5.
